Among the data in PubChem BioAssay (NCI) are growth inhibition values, retold here.

SMILES strings stand for the structures. This is part of a sample that, as a whole, favours compounds with a hit. Of some 79,000 tested, about 15% had one in any assay. A number with no mark means an inactive call. Active and inactive are the calls of the source. Rule as the data show it: active = growth inhibition above about 70%; inactive = the rest.

A short description of this assay: NCI Yeast Anticancer Drug Screen. Data for the mlh1 rad18 strain (AID 175). The conditions noted are these: S. cerevisiae mlh1 rad18 strain growth inhibition; at 50.0 µM (retest, dose inferred, filed as 5.0); stronger effect = higher value. The gist of the method:
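Inhibition values reflect reduced growth of mutant yeast versus vehicle-treated controls following compound exposure; the mutations affect DNA damage repair.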
In the case of `N#CC(c1ccc(Cl)cc1)c1ccc([N+](=O)[O-])cc1` (stereo not drawn), the growth inhibition is 88% (active).
For `O=C(CC(=O)c1ccccc1NC1=Cc2ccccc2C(=O)C1=O)C(=O)NC1=C(Cl)C(=O)c2ccccc2C1=O`, the growth inhibition was 90% (active).
The value for `O=S(=O)(Nc1ccc2c3c(cccc13)C=C2)c1ccccc1` was 97% (active); that for `CC(=O)c1cccc(NC(=O)C(=O)NNc2n[nH]c(=S)n2N)c1` was 94% (active).
The value for `Nc1ncc(C(=O)c2ccccc2)cc1[N+](=O)[O-]` was -87%.
The value for `COc1ccc2cc(C3CCCC3(C)CC(=O)O)ccc2c1` (stereo not drawn) was 9%.
With `CNc1ccc(N=O)cc1`, the growth inhibition was 98% (active).
The value for `S=c1sc2nc(Cl)nc(Cl)c2s1` was 98% (active); that for `CC(=O)O/C=C1\c2ccccc2CCC1c1ccc2ccccc2c1` (stereo not drawn) was 9%.
The result for `CC1(C)C2CCC(C2)C1OC(=O)c1ccccc1C(=O)O` (stereo not drawn) reads 6%; that for `Cc1cc(=O)oc2c3c(ccc12)OC(c1ccc(Br)cc1)CC3=O` (stereo not drawn), 15%; that for `Cc1cc(N(CCOS(C)(=O)=O)CCOS(C)(=O)=O)ccc1C=Nc1cccc(Cl)c1`, 92% (active).
The value for `CN(C)CCOc1cc2c(c3ccccc13)-c1ccccc1C2O` (stereo not drawn) was 83% (active).
In the case of `NC(=S)C(=Nc1ccccc1F)Nc1ccccc1F`, the growth inhibition is 87% (active).
The value for `CCCCOc1ccc(NC(=S)Nc2ccc(OCCN(CC)CC)cc2)cc1` was 71% (active).
In the case of `CC1CCN(CC(=O)N2c3ccccc3Sc3cc4ccccc4cc32)CC1`, the growth inhibition was 8%.
Regarding `CC(C)C1COC(c2ccc3ccccc3c2-c2c(O[Si](C)(C)C(C)(C)C)ccc3ccccc23)=N1` (stereo not drawn), the growth inhibition was 4%.
The result for `CN(C)c1ccc(/C=C(\C#N)c2cccc(Cl)c2)cc1` reads -11%.
The value for `CCN(CC)CCNc1ccc(C)c2oc3ccc(O)cc3c(=O)c12` was 43%; that for `CN(C)CC1CCc2c(ccc3ccccc23)C1=O` (stereo not drawn) was 78% (active); that for `C[C@]12CCC(=O)C=C1CC[C@@H]1[C@@H]2[C@@H](O)C[C@@]2(C)[C@H]1CC[C@]2(O)C(=O)COC(=O)CCC1CCCC1` was 92% (active).
The value for `O=C(CSc1nnc(Cc2ccccc2)o1)Nc1ccc(Cl)cc1[N+](=O)[O-]` was 53%; that for `Cc1cccc2c1Oc1ccccc1C2N1C(=O)/C(=C/c2ccccc2Cl)SC1=S` (stereo not drawn) was 72% (active).
